# Assay results reported in PubChem BioAssay.
# Values joined by “and” are separate entries in the source; they are usually repeats but may differ in a detail not shown here. Equal values may be shown once. For part of these data: Entries with a potency or affinity are not part of this list. Some compounds were tested as several samples or in several runs, with calls that do not always agree. Active and inactive are the calls of the source. Unless noted, no rule for the calls is given here.
# Key:
# [1] = antimalarial activity against Dd2 strain (AID 2302;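 active = growth inhibition above 50% at the single 2 µM test dose, taken to imply half-maximal potency below 2 µM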;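 also: 0% = DMSO untreated growth and 100% = chloroquine plus artemisinin killed control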); conditions: P. falciparum Dd2 in RBCs, LDH growth readout, 72 h; at 2 µM; stronger effect = higher value
# [2] = human hepatoma cell viability loss – ATP luminescence, cytotoxicity control for P. falciparum antimalarial project, primary screen (AID 2303;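 active = inhibition above 50%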;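 also: 0% = DMSO wells and 100% = digitonin-killed cells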); conditions: HepG2 viability, 24-48 h, at 10 µM, stronger effect = higher value
# [3] = molecular target: L-lactate dehydrogenase (Plasmodium falciparum (isolate CDC / Honduras)) (UniProt Q27743); assay: PfLDH activity inhibition – cell lysate, 3D7 strain, counter-screen for P. falciparum growth inhibition project (AID 2304);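 also: 0% = vehicle and 100% = reference inhibitor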; conditions: P. falciparum 3D7 crude extract, LDH APAD/NBT absorbance; at 2 µM; stronger effect = higher value
# L-lactate dehydrogenase (Plasmodium falciparum (isolate CDC / Honduras)), sequence (Q27743 whole entry, looked up): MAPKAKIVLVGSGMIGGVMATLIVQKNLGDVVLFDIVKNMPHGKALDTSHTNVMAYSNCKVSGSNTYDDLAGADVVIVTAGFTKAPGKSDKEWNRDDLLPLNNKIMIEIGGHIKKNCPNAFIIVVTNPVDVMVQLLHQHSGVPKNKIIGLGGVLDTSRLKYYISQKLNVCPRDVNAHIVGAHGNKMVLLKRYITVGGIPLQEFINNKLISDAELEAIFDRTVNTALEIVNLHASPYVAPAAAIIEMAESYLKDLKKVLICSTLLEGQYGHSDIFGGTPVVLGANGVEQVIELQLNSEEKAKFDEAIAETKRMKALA
# [4] = inhibition of 3D7 malaria parasite growth – strain 3D7 (AID 2306);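 also: 0% = DMSO wells and 100% = chloroquine plus artemisinin control wells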; conditions: P. falciparum 3D7 erythrocytic growth, LDH absorbance, 72 h; at 2 µM; stronger effect = higher value
# [5] = molecular target: Calcium-dependent protein kinase 1 (Plasmodium falciparum (isolate 3D7)) (UniProt P62344); assay: PfCDPK1 kinase inhibitors, biochemical, TCAMS library (AID 1159585; cut-off not given, nearly all actives have IC50 up to about 0.98 µM;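 also: inhibitors leave more ATP so luminescence rises with inhibition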); conditions: recombinant PfCDPK1, Kinase-Glo ATP depletion luminescence
# Calcium-dependent protein kinase 1 (Plasmodium falciparum (isolate 3D7)), sequence (P62344 whole entry, looked up): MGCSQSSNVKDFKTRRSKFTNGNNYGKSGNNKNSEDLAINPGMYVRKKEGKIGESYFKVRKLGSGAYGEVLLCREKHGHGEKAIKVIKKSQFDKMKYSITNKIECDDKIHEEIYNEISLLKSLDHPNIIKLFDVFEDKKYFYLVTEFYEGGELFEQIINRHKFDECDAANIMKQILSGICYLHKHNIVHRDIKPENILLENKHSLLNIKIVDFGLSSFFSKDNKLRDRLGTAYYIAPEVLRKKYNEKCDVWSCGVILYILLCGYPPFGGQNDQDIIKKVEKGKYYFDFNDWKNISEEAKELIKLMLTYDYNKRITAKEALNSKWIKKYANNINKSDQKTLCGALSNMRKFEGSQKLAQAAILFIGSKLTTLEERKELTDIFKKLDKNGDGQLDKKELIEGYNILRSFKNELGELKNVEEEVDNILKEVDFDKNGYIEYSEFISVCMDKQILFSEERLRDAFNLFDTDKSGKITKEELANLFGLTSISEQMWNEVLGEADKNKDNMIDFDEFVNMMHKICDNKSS
# [6] = molecular target: Plasmodium falciparum protein kinase 6 (PK6, PF3D7_1337100) (UniProt Q8IDW1); assay: PfPK6 kinase inhibitors, biochemical, TCAMS library (AID 1159586); conditions: recombinant PfPK6, Kinase-Glo ATP depletion luminescence
# Plasmodium falciparum protein kinase 6 (PK6, PF3D7_1337100), sequence (Q8IDW1 1-305): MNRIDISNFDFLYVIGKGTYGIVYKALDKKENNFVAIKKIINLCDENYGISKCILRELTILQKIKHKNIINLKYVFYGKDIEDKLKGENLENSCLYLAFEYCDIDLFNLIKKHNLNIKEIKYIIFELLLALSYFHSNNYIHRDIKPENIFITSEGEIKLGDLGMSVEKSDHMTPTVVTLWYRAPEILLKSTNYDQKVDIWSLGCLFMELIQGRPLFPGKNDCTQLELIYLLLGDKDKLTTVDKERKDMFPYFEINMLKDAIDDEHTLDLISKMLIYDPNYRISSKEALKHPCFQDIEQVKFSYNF
# [7] = molecular target: Protein kinase 7 (PK7), Plasmodium falciparum 3D7 (PF3D7_0213400) (UniProt Q7YTF7); assay: inhibition of Plasmodium PK7 catalytic activity – biochemical, TCAMS antimalarial set, Kinase-Glo luminescence (AID 1159587); conditions: recombinant PfPK7, Kinase-Glo ATP depletion luminescence
# Protein kinase 7 (PK7), Plasmodium falciparum 3D7 (PF3D7_0213400), sequence (Q7YTF7 1-343): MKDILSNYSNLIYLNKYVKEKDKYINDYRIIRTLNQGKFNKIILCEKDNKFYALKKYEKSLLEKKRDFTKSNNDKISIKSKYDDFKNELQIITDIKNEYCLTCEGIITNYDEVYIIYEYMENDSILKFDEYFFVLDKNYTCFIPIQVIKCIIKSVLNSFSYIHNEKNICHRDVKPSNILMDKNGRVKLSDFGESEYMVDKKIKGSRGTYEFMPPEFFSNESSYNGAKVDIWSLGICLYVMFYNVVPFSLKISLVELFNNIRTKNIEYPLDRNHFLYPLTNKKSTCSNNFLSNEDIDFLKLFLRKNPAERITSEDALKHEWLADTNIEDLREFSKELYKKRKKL
# [8] = molecular target: Calcium-dependent protein kinase 4 (Plasmodium falciparum (isolate 3D7)) (UniProt Q8IBS5); assay: PfCDPK4 kinase inhibitors, biochemical, TCAMS library (AID 1159588; cut-off not given, nearly all actives have IC50 up to about 0.91 µM); conditions: recombinant PfCDPK4, Kinase-Glo ATP depletion luminescence
# Calcium-dependent protein kinase 4 (Plasmodium falciparum (isolate 3D7)), sequence (Q8IBS5 whole entry, looked up): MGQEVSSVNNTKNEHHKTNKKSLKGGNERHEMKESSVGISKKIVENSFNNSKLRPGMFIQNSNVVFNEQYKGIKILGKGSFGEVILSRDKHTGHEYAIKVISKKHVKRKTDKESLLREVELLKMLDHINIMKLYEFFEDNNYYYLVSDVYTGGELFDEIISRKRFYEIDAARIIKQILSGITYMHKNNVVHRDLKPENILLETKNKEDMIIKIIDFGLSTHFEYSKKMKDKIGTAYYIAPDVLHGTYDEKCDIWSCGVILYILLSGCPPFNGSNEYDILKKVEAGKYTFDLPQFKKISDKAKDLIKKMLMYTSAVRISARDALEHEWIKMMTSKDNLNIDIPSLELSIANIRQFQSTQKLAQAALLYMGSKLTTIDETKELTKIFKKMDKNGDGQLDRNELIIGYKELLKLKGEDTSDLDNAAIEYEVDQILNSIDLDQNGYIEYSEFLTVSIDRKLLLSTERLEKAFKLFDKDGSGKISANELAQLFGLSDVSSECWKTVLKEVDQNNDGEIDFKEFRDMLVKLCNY
SMILES,growth inhibition [1],inhibition [2],inhibition [3],growth inhibition [4],outcome [5],outcome [6],outcome [7],outcome [8]
C[C@H](Cc1ccc(OCCCCCCOc2ccccc2)cc1)NC[C@H](O)c1cccc(Cl)c1,99% (active),21% (inactive),7% (inactive),93% (active),inactive,inactive,inactive,inactive
O=C(c1cccs1)N(Cc1cccc(-c2ccc(CNC3CCCC3)cc2)c1)C1CCN(Cc2ccccc2)CC1,74% (active),20% (inactive),0% (inactive),90% (active),inactive,inactive,inactive,inactive
COc1ccc(C=CC(=O)NC2CCC(CN3CCC(c4c[nH]c5ccccc45)CC3)CC2)cc1 (configuration not stated),60% (active) and 61% (active),13% (inactive) and 30% (inactive),-6% (inactive) and -7% (inactive),100% (active),inactive,inactive,inactive,inactive
C=C[C@@H]1CN2CC[C@H]1C[C@H]2[C@H](O)c1cc(-c2ccc(Cl)cc2)nc2ccc(OC)cc12,98% (active),38% (inactive),0% (inactive),99% (active),inactive,inactive,inactive,inactive
CC(Cc1ccc(OCc2ccc(CCN(C)C)cc2)cc1)NCCc1cccc(Cl)c1 (configuration not stated),78% (active),42% (inactive),5% (inactive),100% (active),inactive,inactive,inactive,inactive
Cc1ccc(CC(C)(C)NCC(O)c2cccc(C(F)(F)F)c2)cc1 (configuration not stated),92% (active),19% (inactive),2% (inactive),97% (active),inactive,inactive,inactive,inactive
Cc1[nH]c2ccc(O)cc2c1C1CCN(CC2CCC(NC(=O)/C=C/c3c(Cl)cccc3Cl)CC2)CC1 (configuration not stated),93% (active),25% (inactive),-3% (inactive),103% (active),inactive,inactive,inactive,inactive
CCCCCCCCNCC(O)c1ccc(Cl)c(Cl)c1 (configuration not stated),87% (active),-4% (inactive),-3% (inactive),99% (active),inactive,inactive,inactive,inactive
CC[C@H]1CN2CCc3cc(OC)c(OC)cc3[C@@H]2C[C@@H]1C[C@H]1NCCc2c1cc(OC)c(O)c2Cl,101% (active),51% (active),2% (inactive),100% (active),inactive,inactive,inactive,inactive
CC[C@H]1CN2CC[C@@H]1C[C@H]2[C@H](O)c1cc(N2CCC(c3ccccc3)CC2)nc2ccc(OC)cc12,98% (active),45% (inactive),-5% (inactive),99% (active),inactive,inactive,inactive,inactive
O=C(NC1CCC(CN2CCC(c3c[nH]c4ccccc34)CC2)CC1)C1(O)c2ccccc2-c2ccccc21 (configuration not stated),46% (inactive),22% (inactive),-4% (inactive),85% (active),inactive,inactive,inactive,inactive
Cc1ccc(CC(C)NCC(O)c2cccc(C(F)(F)F)c2)cc1F (configuration not stated),91% (active),15% (inactive),3% (inactive),97% (active),inactive,inactive,inactive,inactive
CC[C@H]1CN2CC[C@H]1C[C@@H]2[C@@H](OC(=O)c1ccc(Cl)cc1)c1ccnc2ccc(OC)cc12,-3% (inactive),-18% (inactive),-1% (inactive),89% (active),inactive,inactive,inactive,inactive
COC(=O)c1ccc(CC(C)NCC(O)c2cc(Cl)c(N)c(Cl)c2)cc1 (configuration not stated),66% (active),-2% (inactive),-7% (inactive),91% (active),inactive,inactive,inactive,inactive
O=C(NC1CCC(CN2CCC(c3c[nH]c4ccccc34)CC2)CC1)c1cc2ccccc2s1 (configuration not stated),43% (inactive) and 68% (active),44% (inactive),4% (inactive) and 5% (inactive),98% (active) and 101% (active),inactive,inactive,inactive,inactive
CN1CCC(COC(=O)C(O)(c2ccccc2)c2ccccc2)C1 (configuration not stated),4% (inactive),0% (inactive),-4% (inactive),98% (active),inactive,inactive,inactive,inactive
CN(c1cc(NC(=O)c2cccs2)ccn1)C1CCN(Cc2cccc(C#N)c2)CC1,69% (active),59% (active),4% (inactive),90% (active),inactive,inactive,inactive,inactive
COc1ccc(CCNCc2ccc3c(C)cc(N)nc3c2)cc1,69% (active),12% (inactive),0% (inactive),101% (active),inactive,inactive,inactive,inactive
O=C(/C=C/c1ccc(Cl)c(Cl)c1)N1CCC(CN2CCC(c3cn(CC(=O)N4CCCCC4)c4ccccc34)CC2)CC1,65% (active),52% (active),-2% (inactive),100% (active),inactive,inactive,inactive,inactive
COCCNCc1ccc(-c2cccc(CN(C(=O)CCC3CCCC3)C3CCN(Cc4ccccc4)CC3)c2)cc1,86% (active),50% (active),-2% (inactive),91% (active),inactive,inactive,inactive,inactive
CC(=O)N(Cc1ccc(-c2ccc(CNCCc3ccccc3)cc2)cc1)C1CCN(Cc2ccccc2)CC1,15% (inactive),45% (inactive),-2% (inactive),95% (active),inactive,inactive,inactive,inactive
Cc1cc(NC(=O)[C@@H](Nc2ccc(C#N)c3ccccc23)C2CCCCC2)ccc1F,83% (active),10% (inactive),0% (inactive),95% (active),inactive,inactive,inactive,inactive
COC(=O)/C=C/c1ccc(C[C@@H](C)NC[C@H](O)c2cccc(C(F)(F)F)c2)cc1,93% (active),41% (inactive),-6% (inactive),97% (active),inactive,inactive,inactive,inactive
Cc1cc(N)nc2cc(CNCCc3ccccc3Br)ccc12,93% (active),47% (inactive),0% (inactive),101% (active),inactive,inactive,inactive,inactive
